Compound activity as filed in PubChem BioAssay.
Most compounds without a hit are left out; they make up all but 4% or so of the library.
TROY signal inh: inhibitors of TROY-driven NF-kB signaling, primary screen, Q293 LMP1-TROYcd cells, NF-kB luciferase, uHTS; Q293 LMP1-TROYcd NF-kB luciferase reporter, 4 h; inhibition, % at 10 µM; hit rate 0.98% among 360,000;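 active = compounds whose plate-normalised and pattern-corrected inhibition of the luciferase reporter signal at the single screening dose is 50% or more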
Peg3 prom inh: Peg3 promoter-driven luciferase inhibitors, primary screen, cell-based, HeLa, luciferase luminescence | HeLa PEG-Prom luciferase reporter, overnight | inhibition, % at 20 µM | hit rate 1.7% among 360,000 | AID 588405, 2011;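 active = inhibition of at least 50% at 20 µM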
TWEAK-Fn14 inh: inhibitors of TWEAK-Fn14 signaling, primary screen, luciferase reporter cells, uHTS | TWEAK-stimulated Fn14 reporter cells, luciferase luminescence, 8 h | hit rate 2% among 360,000 | AID 1159606, 2016 | inhibition, % at 10 µM; in the data active = inhibition above about 50%
HIF-2a block: HIF-2a reporter inhibitors, primary screen, luminescence, 786-0 RCC cells; 786-0 RCC cells HIF-2a reporter, luciferase luminescence, overnight; AID 624352, 2012; hit rate 0.72% among 360,000; inhibition, % at 18.8 µM;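 active = inhibition of the luminescence signal of 40% or more relative to plate controls, in a single-dose primary screen at 18.75 µM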
CF NFkB block: inhibitors of PAF-induced NF-kB signaling, primary screen, cell-based, GFP fluorescence, uHTS. hit rate 0.86% among 360,000. KKLEB NF-kB-GFP reporter, GFP fluorescence overnight. inhibition, % at 5 µM. AID 588850, 2011;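 active = at least 50% inhibition at 5 µM, scaled per plate between neutral and stimulator controls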;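 note: PAF is a Pseudomonas aeruginosa culture filtrate used as stimulus; plate controls were PAF-stimulated DMSO wells for no effect and unstimulated DMSO wells for full effect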
KKLEB cytotox: cytotoxicity in KKLEB CF airway cells, primary screen, cytotoxicity control for CF NF-kB inhibitor project, cell-based, uHTS, fluorescence assay plates; KKLEB CF airway cells viability, ATPlite luminescence, overnight; active compounds read low; cells stimulated with P. aeruginosa culture filtrate; activity change (cytotoxicity), % at 5 µM; hit rate 0.36% among 360,000; AID 602141, 2011;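 active = corrected activity change at or below -50% at 5 µM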
CF NFkB conf: inhibitors of PAF-induced NF-kB signaling, retest, confirmation, cell-based, GFP fluorescence, single concentration; shares compounds with CF NFkB block; KKLEB CF airway cells, overnight; inhibition, % at 5 µM; hit rate 64% among 1,300; AID 602472, 2012; in the data active = inhibition above about 40%;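 note: stimulus PAF is a Pseudomonas aeruginosa filtrate and not platelet activating factor; plate controls were DMSO wells with stimulus for no effect and unstimulated DMSO wells for full effect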
Active calls of the source: *; . = not tested or not shown.

SMILES	TROY signal inh	Peg3 prom inh	TWEAK-Fn14 inh	HIF-2a block	CF NFkB block	KKLEB cytotox	CF NFkB conf
O=C1CNC(=S)N1c1nc(-c2ccccc2)cs1	-36	-277	-9	-266	-5	2	.
CC(=O)Oc1ccc(N(C(C)=O)S(=O)(=O)c2ccccc2)c2ccccc12	7	6	-7	13	69*	0	10
Cc1cc2ccccn2c1C(=O)c1ccc(NN)c([N+](=O)[O-])c1	12	31	33	4	56*	-8	10
CCN(c1cccc(C)c1)S(=O)(=O)c1ccc2c(c1)CCCN2C(C)=O	6	4	14	6	2	6	.
O=C(NC(=S)Nc1ccc(CN2CCCCC2)cc1)c1cc2ccccc2o1	-9	-62	-30	-71	11	-18	.
Nc1ccc(-c2cn3cccnc3n2)cc1	-16	-132	0	-67	-19	-10	.
O=C1[C@H]2CC3CCC2(O3)[C@@H]2OCCCN12 (stereo partly drawn)	-6	-6	-1	11	-13	-14	.
Cc1ccc(CN2C(=O)C(=O)c3cc(C)ccc32)cc1	-10	-12	-9	-24	3	6	.
Cc1cccc(N2CCN(C(=O)c3[nH]c(C(F)(F)F)nc3-c3ccccc3)CC2)c1C	15	-7	-12	9	50*	-22	87*
Cc1nc(C)c(-c2csc(Nc3ccc(F)cc3)n2)s1	-18	-186	31	-236	-9	-13	.
COc1ccc(NC(=O)Cn2nnc(C(=O)Nc3ccc(F)c(Cl)c3)c2N)cc1	15	22	-17	-2	61*	-44	-1
O=C1CC(c2ccccc2)=C(c2ccccc2)C1	0	5	-1	6	7	2	.
CC(C)C[C@@H](CN1CCC[C@@H]1CN1C(=S)NC[C@@H]1Cc1ccc(O)cc1)N1C[C@H](Cc2ccc(O)cc2)N(CC2CCCCC2)C1=S	18	98*	26	-31	67*	-39	46*
CNC(=O)c1ccc(NC(=O)C2CCN(c3ncnc4sc(C)c(C)c34)CC2)cc1	24	22	47	35	60*	-18	60*
CC(C)C/C=C1\CCc2c([nH]c3ccccc23)C1=O	-50	-222	-19	-254	-41	1	.
O=C(NCc1ccccc1)C1=C[C@H](c2csc3ccccc23)C[C@H](OCc2ccc(CO)cc2)O1	16	34	33	23	53*	-48	60*
O=C(CSc1ccc(Cl)cc1)N1CCN(c2ncc(C(F)(F)F)cc2Cl)CC1	36	0	6	14	4	-7	.
COc1cccc(C(=O)N2CCCc3ccccc32)c1	-10	9	12	5	54*	-50	10
O=C(Nc1ccc2[nH]c(=O)[nH]c2c1)c1ccc([N+](=O)[O-])o1	-9	9	11	16	-2	8	.
Cc1cc2c3c(c1)C(C)(c1ccccc1)CC(C)(C)N3C(=O)C21C(C#N)=C(N)OC2=C1C(=O)CC(C)(C)C2 (stereo not drawn)	18	47	35	12	17	0	.
Cc1ccc(/C=C/C(=O)c2ccccc2O)cc1	-63	-208	1	-89	-5	6	.
COc1cccc(NC(=O)Nc2nnc(CC(=O)NCc3ccccc3)s2)c1	7	8	29	12	61*	-2	80*
c1cncc(CNc2ncnc3ccc(-c4ccc5c(c4)OCO5)cc23)c1	12	18	4	24	36	-2	29
Cc1ccc(C(=O)c2cc([N+](=O)[O-])ccc2N2CCCCC2)c(C)c1	6	17	27	30	63*	-50	83*
O=C(Nc1nc2ccc(F)cc2s1)C1CCN(S(=O)(=O)c2cc([N+](=O)[O-])ccc2Cl)CC1	34	-36	84*	-209	79*	-17	72*
SMILES	TROY signal inh	Peg3 prom inh	TWEAK-Fn14 inh	HIF-2a block	CF NFkB block	KKLEB cytotox	CF NFkB conf
CCOc1ccc(CCN2C(=S)N([C@@H](CC(C)C)CN3CCCC3CN3C(=S)NC[C@@H]3CC(C)C)C[C@@H]2Cc2ccc(O)cc2)cc1 (stereo partly drawn)	5	10	26	-20	53*	-9	63*
CN(C)/C=C/C(=O)c1ccc2noc(-c3ccccc3)c2c1	-24	4	-13	8	57*	-4	82*
Cc1ccccc1NN1C(=O)C=CC1=O	14	5	18	15	8	-2	.
O=C(Nc1ccc(F)cc1)Nc1ccc(N2CCCC2)c(S(=O)(=O)Nc2ccccc2Cl)c1	24	42	75*	-15	60*	-16	71*
Cc1cccc(NC(=O)Nc2ccc(C#N)cc2)n1	2	62*	50	-108	75*	-2	98*
Cc1c(C=O)c(C=O)c(C)n1Cc1ccccc1	12	41	21	-18	53*	-48	66*
CCOc1ccc(NC(=O)C2CCCN(c3c(CC)c(C)nc4ncnn34)C2)cc1 (stereo not drawn)	1	-6	-14	7	-18	3	.
O=C(NCCCCc1ccccc1)c1cccc(NC(=O)C2CCCCC2)c1	6	-5	-30	-18	21	-13	.
COc1ccc(Cc2nnc(SCC(=O)NCCc3ccccc3)o2)cc1	2	15	7	10	0	8	.
COc1cc(/C=C/C(=O)N2CCN(C(=O)/C=C/c3cc(OC)c(OC)c(OC)c3)CC2)cc(OC)c1OC	-3	-15	3	12	-13	-1	.
O=Nc1c(O)n(Cc2c(Cl)cccc2Cl)c2ccccc12	42	39	31	25	56*	-24	67*
Cc1cccc(NC(=O)c2cccc(OC(=S)N3CCOCC3)c2)c1C	-43	-55	-24	-86	-9	-9	.
CCCCCCCCCc1nc2sc3c(c2c(=O)n1NC(=O)c1ccc([N+](=O)[O-])cc1)CC(C)(C)OC3	42	9	56*	-12	55*	-42	62*
CS(=O)(=O)N(CC(=O)N/N=C/c1cccc2c1OCCO2)c1ccccc1Br	-7	17	-13	16	9	-3	.
O=C(c1[nH]c(C(F)(F)F)nc1-c1ccccc1)N1CCN(c2c(Cl)cncc2Cl)CC1	20	12	45	-1	64*	-8	57*
CCN(CC)c1ccc(NC(=S)NC(=O)C2CCC2)cc1	-44	-82	-31	-102	10	-1	.
Cc1c(Cl)cccc1N=C1SCCN1C(=O)CN1C(=O)NC2(CCCC2)C1=O	30	15	33	-5	53*	-31	40*
